# In the library only some 3.5% were active in any assay of this set; here they are far more common.
# BoNT-A LC inh2 = BoNT/A light chain protease inhibitors, primary screen, biochemical, flow cytometry, MLPCN library | hit rate 0.17% among 360,000 | inhibition, % at 10 µM | multiplex microsphere protease substrate cleavage | Botulinum neurotoxin type A light chain protease (Clostridium botulinum A str. ATCC 3502); note: plate controls were buffer without enzyme for full effect and enzyme alone for no effect
# BoNT-F LC inh = BoNT/F light chain protease inhibitors, primary screen, biochemical, flow cytometry, MLPCN library; Botulinum neurotoxin type F light chain protease (Clostridium botulinum); Multiplex microsphere protease cleavage assay; inhibition, % at 10 µM; hit rate 0.22% among 360,000; in the data active = inhibition above about 35%, passing the limit was not always enough; inconclusive = no clear call, values can overlap the other calls; note: plate controls were buffer without enzyme for full effect and enzyme alone for no effect
# Anthrax LF prot = Bacillus anthracis LF protease inhibitors, primary screen, biochemical, multiplex microsphere, MLPCN library | Lethal factor (Bacillus anthracis), P15917 | hit rate 0.12% among 360,000 | multiplex microsphere protease cleavage assay | inhibition, % at 10 µM; note: plate controls were buffer without enzyme for full effect and enzyme alone for no effect
# Bead autofluor = compound fluorescence in toxin protease inhibitor counterscreen; compound autofluorescence counterscreen, microsphere flow cytometry; active compounds read high; hit rate 3.1% among 360,000; fluorescence intensity (concentration not given with the values); AID 624483; in the data active = fluorescence intensity above about 16000; inconclusive = no clear call, values can overlap the other calls
# 3CLpro inhibitor = SARS-CoV 3CLpro protease inhibitors, primary screen, biochemical, quenched FRET; Replicase polyprotein 1ab (Severe acute respiratory syndrome coronavirus), P0C6X7; recombinant SARS-CoV 3CLpro, quenched FRET peptide cleavage; inhibition, % at 6 µM; hit rate 0.14% among 290,000; in the data active = inhibition above about 12%
# * marks the source's active call; other numbers are inactive results; ? = inconclusive; nt = no result shown. Cut-off read from the data, not from the text of the source, unless noted: active = inhibition above about 30%; inconclusive = no clear call, values can overlap the other calls; inactive = below that.
SMILES,BoNT-A LC inh2,BoNT-F LC inh,Anthrax LF prot,Bead autofluor,3CLpro inhibitor
O=C(O)c1ccc2c(c1)C(=O)N(Cc1ccc3c(c1)OCO3)C2=O,0,0,-2,23047*,-3
CCc1ccc(-c2cc(C(=O)N3N=C(C(F)F)CC3(O)C(F)F)c3ccccc3n2)cc1 (configuration not stated),-2,-11,-5,12278,5
O=C(c1cc(-c2ccc(Cl)cc2)on1)N1CCOCC1,-3,-2,-2,21336*,-4
c1ccc(-n2ncc3c(NCCN4CCOCC4)ncnc32)cc1,0,0,1,16340*,1
CC(=O)Nc1nc(C)c(Oc2ccccc2)c(=O)[nH]1,2,3,-12,20911*,-3
CCCCn1nnc(NC(=O)Cc2ccc(Cl)cc2)n1,0,3,1,3246,0
CCc1c(C)nc(N)nc1N1N=C1SCC#N,2,2,-2,22462*,2
CCCn1nnnc1-c1ccc(Cl)cc1,0,-4,-1,19416*,-1
O=C(NCC(=O)N(c1ccc2c(c1)OCO2)C(C(=O)NC1CCCC1)c1cccs1)c1ccco1 (configuration not stated),0,0,-2,4182,-1
Cc1cc(C)c(C#N)c(N2CCN(Cc3ccccc3)CC2)n1,0,-2,-3,23816*,3
CCCN(CCC)C(=O)CSc1nc2ccccc2c(=O)n1CC1COc2ccccc2O1 (configuration not stated),0,-2,?,6926,1
COc1ccc(C(CNC(=O)COc2cccc(C)c2)N2CCCC2)cc1 (configuration not stated),0,2,-5,4677,nt
NC(CSC(c1ccccc1)(c1ccccc1)c1ccccc1)C(=O)O (configuration not stated),0,-17,6,3897,nt
COC(=O)c1c(NS(=O)(=O)c2cccs2)sc2c1CCCC2,-4,-7,-5,25083*,2
COc1ccccc1NC(=O)CN1C(=O)C(C)Oc2ccccc21 (configuration not stated),0,1,2,22685*,-4
COc1ccc(NCc2nnc(SCC(=O)N3CCCc4ccccc43)o2)cc1,2,-4,-4,2883,-9
CC(C(=O)Nc1ccccc1Cl)N(c1ccccc1)S(C)(=O)=O (configuration not stated),-1,0,-2,4030,3
COc1ccc(NC(=O)CN(c2cccc(C(F)(F)F)c2)S(C)(=O)=O)cc1OC,3,9,0,20812*,-1
CC(C)(C)c1cc(C(=S)N2CCN(CCO)CC2)cc(C(C)(C)C)c1O,1,0,-4,23211*,-3
CCc1cccc2c(C(=O)COC(=O)/C=C/c3ccc(O)c(OC)c3)c[nH]c12,-1,-8,-4,10020,-3
COc1ccc(CSc2nc(C)cc(=O)[nH]2)cc1Br,0,2,0,23006*,0
COc1ccc2c(C)cc(SCC(=O)c3ccc4c(c3)OCO4)nc2c1,?,1,-3,23435*,0
O=C(NNC(=O)C1CCCN(c2ncccn2)C1)c1ccc(F)cc1 (configuration not stated),0,-7,-7,8603,0
O=C(O)CCc1ccc(-c2ccccc2)n1NC(=O)c1cccs1,-2,-4,-5,3490,0
O=[N+]([O-])c1ccc(N2CCN(S(=O)(=O)c3ccc(Cl)cc3)CC2)cc1NCC1CCCO1 (configuration not stated),-2,-5,-5,16643*,2
SMILES,BoNT-A LC inh2,BoNT-F LC inh,Anthrax LF prot,Bead autofluor,3CLpro inhibitor
Cc1ccc(CN2CCN(C3CCOCC3)CC2CCO)cc1 (configuration not stated),-1,2,2,4133,2
CC1CC(C)CN(CC(=O)c2c[nH]c3ccccc23)C1 (configuration not stated),2,36*,0,7467,-3
CCOC(=O)N1CCN(C(=O)c2ccccc2NC(=O)c2ccc(OC)cc2)CC1,-2,-4,-4,23728*,3
Cc1ccc(NC(=O)C(c2ccccc2)N(C)C)cc1Cl (configuration not stated),1,10,-3,3441,4
O=C(CSc1ncnc2c1oc1ccccc12)Nc1cccc(Cl)c1,-7,-7,1,21833*,-1
COc1ccc(OC)c(C(=O)c2ccc(C(=O)Nc3ccccc3)cc2)c1,0,-1,0,1894,-2
O=C(NCCc1c[nH]c2ccccc12)/C(=C\c1cccs1)NC(=O)c1ccccc1,0,-6,1,2605,9
CS(=O)(=O)N(CC(=O)Nc1ccc2c(c1)OCCO2)Cc1ccccc1,2,0,0,21816*,6
Cc1nn(-c2cc(N3CCNCC3)ccc2[N+](=O)[O-])c(=O)c2ccccc12,0,-2,-2,3082,-3
CCN(CC)c1ccc(N=Cc2c(O)n(CCc3ccc(OC)c(OC)c3)c(=O)[nH]c2=O)cc1,1,4,0,2155,2
Cc1ccc(CC(=O)NCC(C)C)cc1,1,3,1,22914*,-2
Cc1cccc2cc(/C=C3\N=C(c4ccccc4)OC3=O)c(N3CCOCC3)nc12,124*,41*,65*,3098,1
CCCC(=O)Nc1ccc(Oc2ccc(NC(=O)CCC)cc2)cc1,?,-2,0,19816*,1
CCCC(C(=O)NCCc1ccc(S(N)(=O)=O)cc1)c1ccccc1 (configuration not stated),0,2,3,3783,2
Cc1ccccc1N=Cc1ccc[nH]1,0,?,11,3663,nt
CCn1c(SCC(=O)Nc2ccc3c(c2)OCCO3)nnc1-c1ccccn1,-2,-31,-2,13400,1
CC(C)c1ccc(-c2nnc(SCC(=O)NC3CC3)n2C)cc1,2,2,2,5246,-2
CCOC(=O)c1ccc(N2C(=O)c3n[nH]c(C)c3C2c2ccc(OC)cc2)cc1 (configuration not stated),0,-4,-11,4388,0
CCc1cc(=O)oc2c3c(cc(OCC(=O)NCc4ccncc4)c12)OC(C)(C)CC3,0,-9,-2,5090,0
Cc1cccc(C)c1OC(=O)Cc1ccccc1[N+](=O)[O-],5,29,-12,3079,3
CC1(C(=O)O)CCC(C(=O)NC2CCCCC2)C1(C)C (configuration not stated),1,13,1,5706,-1
CCOc1ccc(NS(=O)(=O)c2ccc(NS(=O)(=O)c3ccccc3)cc2)cc1,-1,-10,2,8285,5
O=C(/C=C/c1ccc(Cl)cc1Cl)NCc1ccncc1,1,-6,2,9646,-3
CCn1c(=O)c(C(=O)Nc2ccccc2C)c(O)c2ccccc21,?,6,1,22484*,1
CCc1nnc(NC(=O)CSc2nccn2-c2cccc(C)c2C)s1,0,-3,-8,4507,-1
O=C(COc1ccccc1)NC(Cc1c[nH]c2ccccc12)C(=O)O (configuration not stated),0,0,-5,16391*,1

# Assay outcomes: PubChem, several laboratories
